Source: PubChem BioAssay AID1159580 (chemical genetic matrix, 2015)
In all, about 5,500 compounds went through this assay and about 2,000 (36%) were called active. Another 18% or so got no clear call; they are omitted. Rule as the data show it: active = normalized growth mostly below about 0.91 (no sharp cut-off); inconclusive = no clear call, values can overlap the other calls; inactive = mostly above about 0.92. This is one part of the list.

Test: chemical genetic growth profiling, strain panel (AID 1159580);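 also: tested at 20 µM; growth read once vehicle control cultures reached saturation at 30 °C; 1 = growth at the plate median or of vehicle wells; lower values mean less growth of the strain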
Settings: S. cerevisiae deletion strains, growth OD

Measured: normalized growth

C=C1C2CCC3(C)C(c4ccoc4)OC(=O)CC13OC1CC(OC(C)=O)C(C)(C)C(CC(=O)OC)C12C (stereo unspecified)
inactive: locus YAL021C, strain ccr4, active compounds read low 1.02 | locus YAL026C, strain drs2, active compounds read low 1.01 | locus YAL030W, strain snc1, active compounds read low 1 | locus YBL061C, strain skt5, active compounds read low 0.993 | locus YBR009C, strain hhf1, active compounds read low 1 | locus YBR021W, strain FUR4, active compounds read low 1 | locus YBR023C, strain chs3, active compounds read low 1 | locus YBR171W, strain sec66, active compounds read low 1.01 | locus YBR229C, strain ROT2, active compounds read low 1 | locus YBR231C, strain swc5, active compounds read low 1.02 | locus YBR279W, strain paf1, active compounds read low 1.01 | locus YCL011C, strain gbp2, active compounds read low 1 | locus YCL016C, strain dcc1, active compounds read low 1 | locus YCL029C, strain bik1, active compounds read low 0.995 | locus YCL061C, strain MRC1, active compounds read low 1.01 | locus YCL069W, strain vba3, active compounds read low 1 | locus YCR088W, strain abp1, active compounds read low 1.01 | locus YDL005C, strain med2, active compounds read low 0.985 | locus YDL035C, strain GPR1, active compounds read low 0.993 | locus YDL040C, strain nat1, active compounds read low 1.01 | locus YDL074C, strain BRE1, active compounds read low 1.02 | locus YDL101C, strain DUN1, active compounds read low 1 | locus YDL185W, strain tfp1, active compounds read low 0.999 | locus YDL192W, strain arf1, active compounds read low 0.985 | locus YDR001C, strain nth1, active compounds read low 1.01 | locus YDR069C, strain doa4, active compounds read low 1.01 | locus YDR101C, strain arx1, active compounds read low 1.05 | locus YDR137W, strain rgp1, active compounds read low 0.899 | locus YDR159W, strain sac3, active compounds read low 1.03 | locus YDR162C, strain NBP2, active compounds read low 0.991 | locus YDR195W, strain ref2 1 | locus YDR297W, strain sur2, active compounds read low 1.02 | locus YDR318W, strain mcm21, active compounds read low 0.992 | locus YDR334W, strain swr1, active compounds read low 1.03 | locus YDR335W, strain msn5, active compounds read low 1 | locus YDR388W, active compounds read low 1 | locus YDR392W, strain spt3, active compounds read low 1.01 | locus YDR502C, strain sam2, active compounds read low 0.994 | locus YEL003W, strain gim4, active compounds read low 1.01 | locus YEL037C, strain rad23, active compounds read low 1.02 | locus YEL061C, strain CIN8 (second series), active compounds read low 1.01 | locus YEL061C, strain CIN8, active compounds read low 1 | locus YER015W, strain faa2, active compounds read low 1.01 | locus YER016W, strain bim1, active compounds read low 1.01 | locus YER110C, active compounds read low 0.99 | locus YER111C, strain swi4, active compounds read low 0.988 | locus YER155C, strain BEM2 (second series), active compounds read low 1.02 | locus YER155C, strain BEM2, active compounds read low 1.01 | locus YER167W, strain BCK2, active compounds read low 1.01 | locus YFR010W, strain ubp6, active compounds read low 1.01 | locus YGL078C, strain dbp3, active compounds read low 1.01 | locus YGL086W, strain mad1, active compounds read low 0.998 | locus YGL167C, strain pmr1, active compounds read low 1.01 | locus YGL173C, strain kem1, active compounds read low 0.998 | locus YGL227W, strain vid30, active compounds read low 1 | locus YGL240W, strain doc1, active compounds read low 0.991 | locus YGL248W, strain PDE1, active compounds read low 0.993 | locus YGL253W, strain hxk2, active compounds read low 0.981 | locus YGR135W, strain pre9, active compounds read low 0.983 | locus YGR252W, strain gcn5, active compounds read low 0.923 | locus YHR013C, strain ard1, active compounds read low 1.01 | locus YHR027C, strain rpn1, active compounds read low 1.02 | locus YHR030C, strain SLT2, active compounds read low 1.01 | locus YHR079C, strain IRE1 (second series), active compounds read low 1 | locus YHR094C, strain hxt1, active compounds read low 0.999 | locus YHR129C, strain ARP1, active compounds read low 1.01 | locus YHR142W, strain chs7, active compounds read low 0.99 | locus YHR200W, strain rpn10, active compounds read low 1 | locus YIL066C, strain RNR3, active compounds read low 1.01 | locus YIL073C, strain SPO22, active compounds read low 0.973 | locus YIL125W, strain kgd1, active compounds read low 0.998 | locus YIR030C, strain dcg1, active compounds read low 0.998 | locus YJL092W, strain hpr5, active compounds read low 1.02 | locus YJL095W, strain BCK1 (second series), active compounds read low 1.02 | locus YJL095W, strain BCK1, active compounds read low 1.01 | locus YJL115W, strain asf1, active compounds read low 1.01 | locus YJL129C, strain trk1, active compounds read low 0.969 | locus YJL134W, strain LCB3, active compounds read low 1.01 | locus YJL154C, strain vps35, active compounds read low 1.03 | locus YJL164C, strain tpk1, active compounds read low 0.997 | locus YJL166W, strain qcr8, active compounds read low 1.02
